According to the supplement of paper PMC11732987, “Enantioselective OTUD7B fragment discovery through chemoproteomics screening and high-throughput optimisation” (Communications Chemistry, 2025):

What was measured:
Assay in all cases: log2 ratio of Biotin-Ahx-Ub-VS probe labelling (fragment/DMSO); higher = less target engagement (more negative = stronger competition), active = hit call of the paper (q ≤ 0.05, log2 ratio ≤ -1)
Settings in all cases: compound concentration: 200 uM; treatment time: 3 h
[1] = target: T1, USP19 (UniProt O94966)
T1 sequence (whole entry): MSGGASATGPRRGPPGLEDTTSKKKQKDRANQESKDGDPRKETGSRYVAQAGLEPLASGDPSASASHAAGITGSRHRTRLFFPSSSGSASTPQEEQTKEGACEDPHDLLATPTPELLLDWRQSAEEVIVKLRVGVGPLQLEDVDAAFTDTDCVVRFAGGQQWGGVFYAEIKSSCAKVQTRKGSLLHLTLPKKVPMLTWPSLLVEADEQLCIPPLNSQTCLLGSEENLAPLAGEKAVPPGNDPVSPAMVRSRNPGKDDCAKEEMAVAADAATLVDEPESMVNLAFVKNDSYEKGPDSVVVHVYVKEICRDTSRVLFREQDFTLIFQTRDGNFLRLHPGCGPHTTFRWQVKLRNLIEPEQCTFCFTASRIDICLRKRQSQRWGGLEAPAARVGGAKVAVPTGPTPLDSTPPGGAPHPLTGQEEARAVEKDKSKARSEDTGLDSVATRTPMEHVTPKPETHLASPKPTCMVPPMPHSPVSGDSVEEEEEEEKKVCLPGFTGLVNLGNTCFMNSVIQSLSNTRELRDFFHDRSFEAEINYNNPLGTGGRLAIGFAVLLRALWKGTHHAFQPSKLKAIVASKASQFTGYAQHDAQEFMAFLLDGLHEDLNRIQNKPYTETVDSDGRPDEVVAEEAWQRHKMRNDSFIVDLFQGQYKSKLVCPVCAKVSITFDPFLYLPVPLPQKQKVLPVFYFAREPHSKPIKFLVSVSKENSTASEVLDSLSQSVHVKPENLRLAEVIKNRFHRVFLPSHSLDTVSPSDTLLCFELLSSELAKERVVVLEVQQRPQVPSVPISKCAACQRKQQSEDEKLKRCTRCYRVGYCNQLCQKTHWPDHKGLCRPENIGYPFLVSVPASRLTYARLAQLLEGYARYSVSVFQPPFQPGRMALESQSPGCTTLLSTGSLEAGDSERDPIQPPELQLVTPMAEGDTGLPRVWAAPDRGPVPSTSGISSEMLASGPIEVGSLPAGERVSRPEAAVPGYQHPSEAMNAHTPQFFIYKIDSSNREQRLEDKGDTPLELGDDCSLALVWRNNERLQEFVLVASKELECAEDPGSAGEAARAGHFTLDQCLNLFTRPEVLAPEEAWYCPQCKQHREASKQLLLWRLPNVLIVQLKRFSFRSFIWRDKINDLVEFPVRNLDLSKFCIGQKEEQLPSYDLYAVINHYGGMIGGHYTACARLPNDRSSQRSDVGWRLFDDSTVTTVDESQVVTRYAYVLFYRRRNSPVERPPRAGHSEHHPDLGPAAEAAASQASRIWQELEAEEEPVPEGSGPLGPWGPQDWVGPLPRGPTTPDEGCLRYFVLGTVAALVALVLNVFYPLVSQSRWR
In short: (§1)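 HEK293T lysate, 495 µg per sample in Tris/CHAPS/IGEPAL buffer with protease inhibitors, was treated in triplicate with fragment at 200 µM or vehicle for 3 h and then with Biotin-Ahx-Ub-VS at 0.5 µM final for 1 h. Labelled DUBs were NeutrAvidin-enriched, digested with LysC and trypsin, and run by diaPASEF LC-MS/MS. Spectronaut label-free quantities were global-median-normalised, and values are average log2 fragment/vehicle ratios by unpaired t-test on proteins with ≥2 unique peptides.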

[2] = target: USP24 (UniProt Q9UPU5)
In short: as §1

[3] = target: T2, USP25 (UniProt Q9UHP3)
T2 sequence (whole entry): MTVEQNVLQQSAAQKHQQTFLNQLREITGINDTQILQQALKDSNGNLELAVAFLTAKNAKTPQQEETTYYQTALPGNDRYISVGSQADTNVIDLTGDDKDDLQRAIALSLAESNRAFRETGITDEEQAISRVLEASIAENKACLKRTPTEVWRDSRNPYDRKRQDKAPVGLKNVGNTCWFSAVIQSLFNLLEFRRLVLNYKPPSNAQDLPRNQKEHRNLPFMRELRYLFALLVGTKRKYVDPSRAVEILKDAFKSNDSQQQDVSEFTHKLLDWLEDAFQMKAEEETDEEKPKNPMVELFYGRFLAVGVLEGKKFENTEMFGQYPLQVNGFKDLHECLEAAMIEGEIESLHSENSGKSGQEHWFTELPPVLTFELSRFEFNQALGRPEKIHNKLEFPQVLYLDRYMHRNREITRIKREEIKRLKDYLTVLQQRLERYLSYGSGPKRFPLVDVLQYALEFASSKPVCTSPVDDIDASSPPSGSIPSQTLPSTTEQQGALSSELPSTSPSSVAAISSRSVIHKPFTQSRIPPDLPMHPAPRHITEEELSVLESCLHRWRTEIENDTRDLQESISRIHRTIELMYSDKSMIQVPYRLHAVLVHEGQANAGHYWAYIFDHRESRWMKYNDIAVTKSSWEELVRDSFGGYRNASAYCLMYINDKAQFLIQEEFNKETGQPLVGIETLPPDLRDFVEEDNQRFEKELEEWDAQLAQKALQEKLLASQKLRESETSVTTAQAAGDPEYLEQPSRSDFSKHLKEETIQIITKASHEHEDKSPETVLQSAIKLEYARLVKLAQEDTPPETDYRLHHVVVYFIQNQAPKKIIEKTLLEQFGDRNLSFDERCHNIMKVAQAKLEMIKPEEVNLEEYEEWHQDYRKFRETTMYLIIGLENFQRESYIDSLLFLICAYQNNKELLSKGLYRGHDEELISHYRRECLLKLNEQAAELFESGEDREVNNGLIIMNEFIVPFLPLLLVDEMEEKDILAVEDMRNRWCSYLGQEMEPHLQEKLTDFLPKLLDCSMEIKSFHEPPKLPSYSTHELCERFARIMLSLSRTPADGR
In short: as §1

[4] = target: T3, USP28 (UniProt Q96RU2)
T3 sequence (whole entry): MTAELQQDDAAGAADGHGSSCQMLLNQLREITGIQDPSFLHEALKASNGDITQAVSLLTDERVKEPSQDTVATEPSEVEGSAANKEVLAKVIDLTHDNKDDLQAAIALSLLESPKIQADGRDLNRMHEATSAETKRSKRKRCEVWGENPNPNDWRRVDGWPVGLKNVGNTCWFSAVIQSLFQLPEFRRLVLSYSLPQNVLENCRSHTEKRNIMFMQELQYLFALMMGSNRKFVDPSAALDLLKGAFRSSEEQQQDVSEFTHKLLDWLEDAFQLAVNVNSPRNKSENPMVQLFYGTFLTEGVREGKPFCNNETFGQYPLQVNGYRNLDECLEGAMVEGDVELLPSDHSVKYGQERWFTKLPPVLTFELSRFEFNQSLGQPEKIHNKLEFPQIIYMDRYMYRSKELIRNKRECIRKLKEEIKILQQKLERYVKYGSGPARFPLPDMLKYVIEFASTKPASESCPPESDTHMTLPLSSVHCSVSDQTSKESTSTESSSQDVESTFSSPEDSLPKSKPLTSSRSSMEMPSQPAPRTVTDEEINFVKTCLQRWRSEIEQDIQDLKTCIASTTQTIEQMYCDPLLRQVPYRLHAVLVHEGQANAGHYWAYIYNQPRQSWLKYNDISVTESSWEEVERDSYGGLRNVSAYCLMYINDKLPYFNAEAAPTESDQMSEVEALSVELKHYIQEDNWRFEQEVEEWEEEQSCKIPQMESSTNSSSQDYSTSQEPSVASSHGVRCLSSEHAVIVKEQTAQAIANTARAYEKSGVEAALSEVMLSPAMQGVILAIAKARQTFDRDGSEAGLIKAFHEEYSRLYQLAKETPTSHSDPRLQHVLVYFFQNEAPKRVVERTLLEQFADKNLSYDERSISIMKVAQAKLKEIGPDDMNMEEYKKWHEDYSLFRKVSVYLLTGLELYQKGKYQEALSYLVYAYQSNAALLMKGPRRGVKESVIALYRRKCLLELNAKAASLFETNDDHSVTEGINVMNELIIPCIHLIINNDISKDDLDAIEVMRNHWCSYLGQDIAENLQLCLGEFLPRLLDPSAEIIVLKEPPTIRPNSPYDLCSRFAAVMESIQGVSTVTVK
In short: as §1

Measured: log2 ratio of Biotin-Ahx-Ub-VS probe labelling

USP24, sequence (Q9UPU5 whole entry): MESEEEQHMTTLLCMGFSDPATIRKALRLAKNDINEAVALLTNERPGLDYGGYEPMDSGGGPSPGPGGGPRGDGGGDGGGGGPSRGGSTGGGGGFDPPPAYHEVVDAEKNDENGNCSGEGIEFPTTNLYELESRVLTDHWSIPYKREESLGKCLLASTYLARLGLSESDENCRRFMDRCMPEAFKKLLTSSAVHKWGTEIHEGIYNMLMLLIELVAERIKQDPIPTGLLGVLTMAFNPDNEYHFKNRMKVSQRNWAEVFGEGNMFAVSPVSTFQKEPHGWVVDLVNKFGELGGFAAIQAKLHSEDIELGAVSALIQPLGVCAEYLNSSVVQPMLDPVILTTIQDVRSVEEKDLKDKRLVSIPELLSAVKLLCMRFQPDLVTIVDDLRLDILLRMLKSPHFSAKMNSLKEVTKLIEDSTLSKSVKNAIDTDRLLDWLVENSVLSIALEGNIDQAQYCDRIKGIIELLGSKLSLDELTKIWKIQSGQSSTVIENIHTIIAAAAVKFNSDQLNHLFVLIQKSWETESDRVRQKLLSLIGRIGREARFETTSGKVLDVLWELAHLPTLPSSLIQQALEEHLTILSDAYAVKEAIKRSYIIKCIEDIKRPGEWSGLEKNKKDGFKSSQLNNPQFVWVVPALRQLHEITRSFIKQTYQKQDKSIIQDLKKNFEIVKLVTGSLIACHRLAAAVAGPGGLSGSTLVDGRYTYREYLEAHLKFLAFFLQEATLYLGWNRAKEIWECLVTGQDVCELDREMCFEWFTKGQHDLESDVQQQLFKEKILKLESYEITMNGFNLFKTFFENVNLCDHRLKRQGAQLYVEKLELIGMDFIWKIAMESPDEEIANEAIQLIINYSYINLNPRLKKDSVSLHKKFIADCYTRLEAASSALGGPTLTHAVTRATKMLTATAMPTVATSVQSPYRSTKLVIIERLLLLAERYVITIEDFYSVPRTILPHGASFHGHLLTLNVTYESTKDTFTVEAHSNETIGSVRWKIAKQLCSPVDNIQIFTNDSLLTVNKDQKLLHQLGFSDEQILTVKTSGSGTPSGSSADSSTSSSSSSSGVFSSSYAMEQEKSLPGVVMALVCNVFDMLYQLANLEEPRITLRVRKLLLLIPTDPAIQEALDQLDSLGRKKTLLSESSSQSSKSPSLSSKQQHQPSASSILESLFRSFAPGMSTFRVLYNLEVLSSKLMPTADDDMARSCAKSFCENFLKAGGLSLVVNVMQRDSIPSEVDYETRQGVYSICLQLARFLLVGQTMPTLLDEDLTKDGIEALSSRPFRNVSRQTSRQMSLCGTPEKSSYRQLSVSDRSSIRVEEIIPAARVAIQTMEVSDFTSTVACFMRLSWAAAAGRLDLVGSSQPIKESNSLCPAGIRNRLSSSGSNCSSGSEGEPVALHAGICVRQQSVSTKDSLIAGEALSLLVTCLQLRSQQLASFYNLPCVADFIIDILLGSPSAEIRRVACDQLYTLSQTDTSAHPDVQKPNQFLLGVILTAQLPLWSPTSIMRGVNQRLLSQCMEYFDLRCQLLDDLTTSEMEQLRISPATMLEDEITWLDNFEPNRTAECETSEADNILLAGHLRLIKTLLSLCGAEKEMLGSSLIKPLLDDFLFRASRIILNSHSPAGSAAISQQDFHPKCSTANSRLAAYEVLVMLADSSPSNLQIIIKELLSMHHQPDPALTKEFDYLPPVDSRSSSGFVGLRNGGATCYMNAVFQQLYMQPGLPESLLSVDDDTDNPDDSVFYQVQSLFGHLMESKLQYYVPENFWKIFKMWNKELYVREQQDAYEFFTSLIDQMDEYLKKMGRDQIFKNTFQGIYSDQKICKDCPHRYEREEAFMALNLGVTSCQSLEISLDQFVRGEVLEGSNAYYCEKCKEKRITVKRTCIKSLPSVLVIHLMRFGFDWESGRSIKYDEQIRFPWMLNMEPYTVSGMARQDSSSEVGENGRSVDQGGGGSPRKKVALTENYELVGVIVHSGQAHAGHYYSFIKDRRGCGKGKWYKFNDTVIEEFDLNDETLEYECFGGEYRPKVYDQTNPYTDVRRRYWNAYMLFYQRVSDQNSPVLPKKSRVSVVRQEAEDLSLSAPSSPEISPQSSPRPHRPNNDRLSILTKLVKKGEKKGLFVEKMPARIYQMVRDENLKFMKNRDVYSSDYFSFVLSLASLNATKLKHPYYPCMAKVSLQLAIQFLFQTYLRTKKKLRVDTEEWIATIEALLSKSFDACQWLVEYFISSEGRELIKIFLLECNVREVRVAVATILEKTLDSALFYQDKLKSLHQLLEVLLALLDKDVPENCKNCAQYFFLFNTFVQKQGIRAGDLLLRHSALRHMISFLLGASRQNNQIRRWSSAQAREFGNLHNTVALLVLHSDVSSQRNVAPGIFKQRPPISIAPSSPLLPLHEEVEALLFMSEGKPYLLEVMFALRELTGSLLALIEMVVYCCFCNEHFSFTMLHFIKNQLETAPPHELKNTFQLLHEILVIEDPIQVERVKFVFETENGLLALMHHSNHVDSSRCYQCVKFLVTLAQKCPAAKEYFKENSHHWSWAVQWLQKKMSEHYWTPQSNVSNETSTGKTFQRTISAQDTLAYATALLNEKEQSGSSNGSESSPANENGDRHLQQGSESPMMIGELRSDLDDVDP

N#Cc1ccc(CNC(=O)CCl)cc1
inactive: [1] -0.0911 | [2] -0.183 | [3] -0.413 | [4] -0.49
